Pemphigus Ab inh: blocks pemphigus antibody binding to human desmoglein-3; DSG3-coupled beads, scFv-anti-DSG3-GFP binding, flow cytometry; active compounds read low; P32926; 0.48% of 310,000 active; binding (percent of control), % at 10 µM;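 active means binding more than 3 SD below its plate's average and above zero; inconclusive means below that plate limit but binding exactly zero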;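 further: hits lower antibody fragment binding to DSG3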
pPAFAH inh: pPAFAH (human) enzyme inhibition; 1.5% of 330,000 active; Q13093; inhibition, % at 3.39 µM; recombinant pPAFAH, FP-rhodamine probe fluorescence polarization; AID 463082;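 active means inhibition above the mean inhibition across the screen plus 3 SD, cut at about 25% in these data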;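 further: inhibitors block binding of the rhodamine activity-based probe so polarization drops; 0% = enzyme with DMSO and 100% = wells lacking pPAFAH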
Target sequence (Q13093 whole entry, looked up): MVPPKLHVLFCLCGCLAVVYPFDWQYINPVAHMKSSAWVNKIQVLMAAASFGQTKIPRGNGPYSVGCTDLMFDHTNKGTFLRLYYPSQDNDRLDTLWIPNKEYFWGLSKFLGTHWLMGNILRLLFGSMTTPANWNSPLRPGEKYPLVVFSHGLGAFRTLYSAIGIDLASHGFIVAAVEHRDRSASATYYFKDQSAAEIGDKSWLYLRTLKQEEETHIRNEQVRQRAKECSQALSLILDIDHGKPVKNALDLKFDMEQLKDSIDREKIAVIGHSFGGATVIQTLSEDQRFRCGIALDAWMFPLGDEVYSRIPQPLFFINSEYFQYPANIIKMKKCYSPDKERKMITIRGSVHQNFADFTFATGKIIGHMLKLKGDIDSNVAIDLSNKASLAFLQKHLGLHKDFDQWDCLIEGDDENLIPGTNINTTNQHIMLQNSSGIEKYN
PAFAH1B3 inh: blocks human PAF acetylhydrolase 1B catalytic subunit 3; recombinant PAFAH1B3, FP-rhodamine probe, fluorescence polarization; 0.28% of 340,000 active; AID 492972; Q15102; inhibition, % at 3.39 µM;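 active means inhibition above the screen-wide average of all tested compounds plus 3 SD, cut at about 25% in these data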;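 further: 0% = enzyme with DMSO only and 100% = wells lacking PAFAH1B3 protein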
Target sequence (Q15102 whole entry, looked up): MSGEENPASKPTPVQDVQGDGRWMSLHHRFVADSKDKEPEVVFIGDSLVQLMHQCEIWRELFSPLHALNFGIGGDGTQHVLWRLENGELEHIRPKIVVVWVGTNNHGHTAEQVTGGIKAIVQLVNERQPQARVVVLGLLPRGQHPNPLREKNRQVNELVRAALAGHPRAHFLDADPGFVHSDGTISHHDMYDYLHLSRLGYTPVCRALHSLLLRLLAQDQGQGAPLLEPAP
PAFAH1B2 inh: inhibitors of human PAFAH1B2; P68402; recombinant PAFAH1B2, FP-rhodamine activity probe, fluorescence polarization; inhibition, % at 3.39 µM; 1.2% of 340,000 active; AID 492953;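 active means inhibition above the mean of all tested compounds plus 3 SD, cut at about 24% in these data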;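 further: 0% = enzyme with DMSO and 100% = wells lacking PAFAH1B2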
PAFAH2 FP inh: PAFAH2 (human) inhibition | Q99487 | recombinant PAFAH2, FP-rhodamine activity probe, fluorescence polarization | inhibition, % at 3.39 µM | 0.99% of 340,000 active;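 active means inhibition above the mean over all tested compounds plus 3 SD, cut at about 30% in these data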;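 further: inhibitors block probe labeling of enzyme so polarization drops; 0% = enzyme with DMSO and 100% = wells lacking PAFAH2 protein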
M18AAP inhibitor: blocks P. falciparum M18 aspartyl aminopeptidase; recombinant PfM18AAP, H-Glu-NHMec fluorogenic cleavage; inhibition, % at 7.35 µM; 1.2% of 290,000 active;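 active means inhibition above the campaign mean inhibition over all tested compounds plus 3 SD, cut at about 28% in these data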;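 further: 0% = plate median of test compound wells and 100% = 2 mM ZnCl2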
* hit, by the source's call. Hits are enriched below; roughly 3.8% of the tested compounds scored in any of these assays.

`N#Cc1ccc(NC(=O)COC(=O)CCNS(=O)(=O)c2ccccc2)cc1` gave Pemphigus Ab inh 104, pPAFAH inh 29*, PAFAH1B3 inh 2, PAFAH1B2 inh 5, PAFAH2 FP inh 1 and M18AAP inhibitor 1.
Cc1ccc(C(C[N+](=O)[O-])c2c(-c3ccccc3O)[nH][nH]c2=O)cc1 (stereo unspecified) was read as Pemphigus Ab inh 98, pPAFAH inh 3, PAFAH1B3 inh 2, PAFAH1B2 inh 25*, PAFAH2 FP inh 11 and M18AAP inhibitor 14.
Screening N#Cc1c(N)nc2c3c(sc(=N)c2c1N)NC(=O)CC3c1c(F)cccc1Cl (stereo unspecified) returned Pemphigus Ab inh 98, pPAFAH inh 27*, PAFAH1B3 inh 2, PAFAH1B2 inh -17, PAFAH2 FP inh 4 and M18AAP inhibitor 11.
CC(C)=CCC/C(C)=C/CNC(=O)C[C@H]1C[C@H](C(=O)N2CCOCC2)[C@@]2(C)c3[nH]c4cc(-c5ccco5)ccc4c3CCN2C1=O was read as Pemphigus Ab inh 100, pPAFAH inh 25*, PAFAH1B3 inh 1, PAFAH1B2 inh 3 and PAFAH2 FP inh 5.
Screening CCc1ccc2[nH]c(C(=O)Nc3ccc4c(c3)OCO4)cc2c1 returned Pemphigus Ab inh 93, pPAFAH inh 19, PAFAH1B3 inh 4, PAFAH1B2 inh 6, PAFAH2 FP inh 8 and M18AAP inhibitor 5.
O=c1nc(-c2ccccc2)c2ccccc2[nH]1 was read as Pemphigus Ab inh 88*, pPAFAH inh 2, PAFAH1B3 inh 10, PAFAH1B2 inh 1, PAFAH2 FP inh -4 and M18AAP inhibitor 0.
`COCc1nnc(NC(=O)COc2ccc3c(c2)OCO3)s1` gave Pemphigus Ab inh inconclusive, pPAFAH inh 5, PAFAH1B3 inh -4, PAFAH1B2 inh 1, PAFAH2 FP inh 6 and M18AAP inhibitor 11.
`CN1OC[C@@H]2CN(C(=O)C(C)(C)C)[C@H](c3ccc(-c4cc5ccccc5o4)cc3)C[C@@H]21` gave Pemphigus Ab inh 61*.
Screening O=C(CN1CCN(S(=O)(=O)c2ccc(Br)cc2)CC1)N/N=C/c1ccc(Br)s1 returned Pemphigus Ab inh 94, pPAFAH inh 0, PAFAH1B3 inh 3, PAFAH1B2 inh 20, PAFAH2 FP inh 7 and M18AAP inhibitor -4.
`Cc1ccc(S(=O)(=O)N2CCN(C(=O)/C=C/c3ccco3)CC2)cc1` gave Pemphigus Ab inh 100, pPAFAH inh 6, PAFAH1B3 inh -11, PAFAH1B2 inh 5, PAFAH2 FP inh 7 and M18AAP inhibitor -10.
Cc1ccsc1/C=N/Nc1nc(Cl)c(Cl)cc1Cl was read as Pemphigus Ab inh 97, pPAFAH inh 3, PAFAH1B3 inh -3, PAFAH1B2 inh 1, PAFAH2 FP inh 0 and M18AAP inhibitor 19.
For Cc1ccc(S(=O)(=O)/N=C2\C=C(Nc3cccc(C(=O)O)c3)C(=O)c3ccccc32)c(C)c1 the results were Pemphigus Ab inh 90, pPAFAH inh 27*, PAFAH1B3 inh 63*, PAFAH1B2 inh 30*, PAFAH2 FP inh 58* and M18AAP inhibitor 16.
CSc1cccc2sc(NC(=O)C3=COCCO3)nc12 was read as Pemphigus Ab inh 97, pPAFAH inh 5, PAFAH1B3 inh -5, PAFAH1B2 inh 2 and PAFAH2 FP inh 4.
For Cc1cnc(C2OCCO2)c2cccc(N)c12 the results were Pemphigus Ab inh 107.
Cc1nc2ccc(NC(=O)CSc3ccccc3)cc2s1 was read as Pemphigus Ab inh 99, pPAFAH inh 2, PAFAH1B3 inh 13, PAFAH1B2 inh 8 and PAFAH2 FP inh 2.
CCCCC1OC23CCCCC2C(C#N)(C(=N)O3)C1(C#N)C#N (stereo unspecified) was read as Pemphigus Ab inh 96, pPAFAH inh 5, PAFAH1B3 inh 26*, PAFAH1B2 inh 30*, PAFAH2 FP inh 36* and M18AAP inhibitor 7.
For O=S(=O)(c1ccc(Br)cc1)N1CCN(Cc2ccco2)CC1 the results were Pemphigus Ab inh 115, pPAFAH inh -5, PAFAH1B3 inh 10, PAFAH1B2 inh 26*, PAFAH2 FP inh 3 and M18AAP inhibitor -3.
`Cc1ccc(NC(=O)CSc2nnc(NC(=O)c3ccco3)s2)cc1` gave Pemphigus Ab inh 5.9*, pPAFAH inh 5, PAFAH1B3 inh 6, PAFAH1B2 inh 1, PAFAH2 FP inh -5 and M18AAP inhibitor 3.
For S=C1NCCOCCNC(=S)NCCOCCOCCN1 the results were Pemphigus Ab inh 83, pPAFAH inh 26*, PAFAH1B3 inh 0, PAFAH1B2 inh -3, PAFAH2 FP inh 6 and M18AAP inhibitor -3.
Screening CN(C)c1ccc(O)c2c1CC1CC3C(N(C)C)C(=O)C(C(N)=O)=C(O)[C@@]3(O)C(=O)C1=C2O (stereo partly specified) returned Pemphigus Ab inh 112, pPAFAH inh 33*, PAFAH1B3 inh 11, PAFAH1B2 inh 8 and PAFAH2 FP inh 8.
`CC(=O)Nc1ccc(S(=O)(=O)NCCSCc2ccc(Cl)cc2Cl)cc1` gave Pemphigus Ab inh 102, pPAFAH inh 16, PAFAH1B3 inh 7, PAFAH1B2 inh 39*, PAFAH2 FP inh -8 and M18AAP inhibitor 2.
CCCCCCCN=CC1=C(O)CC(c2ccccc2)CC1=O (stereo unspecified) was read as Pemphigus Ab inh 119, pPAFAH inh -2, PAFAH1B3 inh 7, PAFAH1B2 inh 26*, PAFAH2 FP inh -7 and M18AAP inhibitor -4.
For Cc1nc2ccc(S(=O)(=O)Nc3ccccc3C)cc2s1 the results were Pemphigus Ab inh 101, pPAFAH inh 33*, PAFAH1B3 inh -8, PAFAH1B2 inh 2, PAFAH2 FP inh 0 and M18AAP inhibitor 1.
Screening CCOC(=O)c1cc(-c2ccc(/C=C3/C(=O)N(c4ccc(C(=O)O)cc4)N=C3C)o2)ccc1Cl returned Pemphigus Ab inh 63*, pPAFAH inh 5, PAFAH1B3 inh 8, PAFAH1B2 inh 3, PAFAH2 FP inh 4 and M18AAP inhibitor -2.
COc1cccc(C(=O)Nc2ccc(N3CCN(S(C)(=O)=O)CC3)cc2)c1 was read as Pemphigus Ab inh 99, pPAFAH inh -1, PAFAH1B3 inh 9, PAFAH1B2 inh 5, PAFAH2 FP inh 9 and M18AAP inhibitor -4.
Cc1cccc(N2CC(C(=O)Nc3nnc(SCc4ccccn4)s3)CC2=O)c1 (stereo unspecified) was read as Pemphigus Ab inh 90, pPAFAH inh 27*, PAFAH1B3 inh 11, PAFAH1B2 inh 5, PAFAH2 FP inh 9 and M18AAP inhibitor 0.
Screening O=C(c1ccc(=O)[nH]n1)N1CCN(S(=O)(=O)c2cccc(F)c2)CC1 returned Pemphigus Ab inh 104, PAFAH1B3 inh 34*, PAFAH1B2 inh 22 and PAFAH2 FP inh 34*.
Screening CCCCC[C@H](O)/C=C/C1C(=O)C=C[C@H]1C/C=C\CCCC(=O)OC (stereo partly specified) returned Pemphigus Ab inh 101, PAFAH1B3 inh 10, PAFAH1B2 inh 6 and PAFAH2 FP inh 3.
For Cc1ccc(-n2cccc2/C=C2\C(=N)N3N=C(c4ccco4)SC3=NC2=O)cc1 the results were Pemphigus Ab inh 83, pPAFAH inh 15, PAFAH1B3 inh 7, PAFAH1B2 inh 32*, PAFAH2 FP inh 16 and M18AAP inhibitor 7.

Compound activity: PubChem, several laboratories
